# Inconclusive results are not listed. Unmarked numbers belong to inactive results. The source made the active and inactive calls. Calls follow the shape of the dose curve; as a rule, active = well fitted cell-killing curve with a large enough effect in the repeat runs; inconclusive = weak or mixed curves, or effect the other way; inactive = no such curve, though single readings can be large or run the other way.
# Experiment: qHTS assay to identify small molecule agonists of the farnesoid-X-receptor (FXR) signaling pathway - cell viability counter screen (AID 743218); also: nearly all actives have a fitted effect of over 45% in size
# Settings: FXR-bla HEK293T viability, CellTiter-Glo luminescence, 16 h; series mostly up to 62.6 µM; viability change, negative = cytotoxic: at the top concentration
# Excerpt: U.S. Tox21 Program National Center for Advancing Translational Sciences [NCATS] NIH Chemical Genomics Center [NCGC] U.S. Environmental Protection Agency [EPA] National Institutes of Environmental Health Sciences [NIEHS] National Toxicology Program [NTP] U.S. Food and Drug Administration [FDA] Tox21 Assay Overview: The farnesoid-X-receptor (FXR), a nuclear hormone receptor, is highly expressed in liver, intestine, kidney and adrenal cortex. Natural ligands of FXR are the bile acids (Cholic acid, Chenodeoxy cholic acid etc). FXR is an important regulator of diverse metabolic pathways, including the bile acid homeostasis, lipid and glucose metabolisms. FXR regulates the expression of target genes by binding either as a monomer or as a heterodimer with the retinoid X receptor (RXR). Numerous studies have reported that FXR exerts protective function during cholestasis, diabetes, liver regeneration, and cancer. To identify compounds that activate FXR signaling, GeneBLAzer FXR-UAS-bla HEK 293T cell line (Invitrogen, Carlsbad, CA) containing a beta-lactamase reporter gene under the control of a UAS response element was used to screen the Tox21 10K compound library. The cytotoxicity of the Tox21 compound library against the FXR-bla cell line was tested in parallel by measuring the cell viability using CellTiter-Glo assay in the same wells.
# Tox21 Assay Protocol Summary: FXR-bla cells were dispensed at 5000 cells/5uL/well in 1536-well black wall/clear bottom plates using a Multidrop Combi (Thermo Fisher Scientific, Waltham, MA) dispenser. After the assay plates were incubated at 37 C and 5% CO2 for 5 h, 23 nL of compounds dissolved in DMSO, positive controls or DMSO only was transferred to the assay plate by a Pintool station (Kalypsys, San Diego, CA). The assay plates were incubated at 37C for 16 h. After 1 uL of LiveBLAzerTM B/G FRET substrate was added using a Bioraptr Flying Reagent Dispenser (FRD) workstation (Beckman Coulter, Indianapolis, IN), the plates were incubated at room temperature for 2 h, and fluorescence intensity was measured by an Envision plate reader (PerkinElmer, Shelton, CT). For cell viability readout that measures cytotoxicity, 4uL/well of CellTiter-Glo reagent was added into the assay plates using a Bioraptr FRD. After 30 min incubation at room temperature, the luminescence intensity in the plates was measured using a ViewLux plate reader (PerkinElmer).
# % is scaled to controls: 0 for no effect and ±100 for the full control effect; potency is read from the fitted curve at half-maximal effect.
SMILES,"viability change, negative = cytotoxic",Potency
COc1cc(C(=O)NCCCCCC(=O)O)cc(OC)c1OC,3.08%,
CC(C)C=O,1.43% [at 81.1 µM],
CC[C@]1(O)C[C@H]2CN(CCc3c([nH]c4ccccc34)[C@@](C(=O)OC)(c3cc4c(cc3OC)N(C=O)[C@H]3[C@@](O)(C(=O)OC)[C@H](OC(C)=O)[C@]5(CC)C=CCN6CC[C@]43[C@@H]65)C2)C1,2.43%,
c1cc(N(CC2CO2)CC2CO2)ccc1Cc1ccc(N(CC2CO2)CC2CO2)cc1 (stereo not given),-8.23%,
O=C(/C=C/c1ccc(O)c(O)c1)O[C@@H]1C[C@@](OC(=O)/C=C/c2ccc(O)c(O)c2)(C(=O)O)C[C@@H](O)[C@@H]1O,6.04%,
O=[N+]([O-])c1cc(C2CCCCC2)c(O)c([N+](=O)[O-])c1,-29.7%,
COc1cc(Nc2c(C#N)cnc3cc(OCCCN4CCN(C)CC4)c(OC)cc23)c(Cl)cc1Cl,,13.3 µM (active)
C=COCC(C)C,0% [at 81.1 µM],
Cc1ccc(OC(=O)c2ccccc2O)cc1,-6.21%,
CC(CCC(=O)O)C(=O)O (stereo not given),24.3%,
CC(C)=CC(=O)C=C(C)C,1.59%,
CCCCCCCCCI,-0.509% [at 81.1 µM],
CCCCN(CCN(CCCC)C(=O)N1CCOCC1)C(=O)N1CCOCC1,-14.8%,
NCCNCCO,12.4% [at 81.1 µM],
CCC(OCCCOC)OC(C)=O (stereo not given),13.8% [at 81.1 µM],
O=C1c2ccccc2C(=O)C1c1nc2ccccc2c(Br)c1O,-3.35%,
CCCCCC[C@@H](O)C/C=C\CCCCCCCC(=O)OCC(O)CO (stereo not given in full),-21.4%,
CCOc1cccc(-n2cc(C(=O)N3CCN(c4cc(C(=O)O)c5ccccc5c4)CC3)nc2-c2ccc(C)cc2)c1,,46.7 µM (active)
Cc1cscn1,13.1%,
CN1CC(=O)N2[C@H](c3ccc4c(c3)OCO4)c3[nH]c4ccccc4c3C[C@@H]2C1=O,-0.677%,

SMILES,"viability change, negative = cytotoxic",Potency
CC(C)Nc1cccnc1N1CCN(C(=O)c2cc3cc(NS(C)(=O)=O)ccc3[nH]2)CC1,-10.5%,
O=c1[nH]ncc2ccccc12,-6.09%,
CCn1cc(C(=O)O)c(=O)c2cc(F)c(N3CCNCC3)cc21,-1.37%,
Cc1cc(O)c(C)c(C)c1O,-7.42%,
NC1[C@H]2CN(c3nc4c(cc3F)c(=O)c(C(=O)O)cn4-c3ccc(F)cc3F)C[C@@H]12 (stereo not given in full),0.0643%,
Nc1ccc(N=Nc2ccccc2)c(N)c1,-9%,
Cc1ccc(C(C)(C)O)cc1,-0.128%,
N#CCc1ccc(Cl)cc1Cl,8.92%,
NNC(=O)CP(=O)(c1ccccc1)c1ccccc1,1.29%,
CC(CN(C)C)C(C)(O)Cc1ccc(Cl)cc1 (stereo not given),-13.8%,
CC(CO)CO,12.4% [at 81.1 µM],
CC=C(Cl)Cl,27%,
OCCOCC#CCOCCO,-7.87%,
Cc1ccc(CO)cc1,16% [at 81.1 µM],
CCC(C)COC(=O)CC(C)C (stereo not given),,24.5 µM (active)
CO[C@]1(NC(=O)CSC(F)F)C(=O)N2C(C(=O)O)=C(CSc3nnnn3CCO)CO[C@H]21,7.25%,
Cc1ccccc1N=C(N)Nc1ccccc1C,-11.9%,
COc1ccccc1N1CCN(CCCCNC(=O)c2ccc(-c3ccc(C(C)=O)cc3)cc2)CC1,13.5%,
O=C(O)CCc1nc(-c2ccccc2)c(-c2ccccc2)o1,5.95%,
C=CC(=O)OCC1CC2CC1C1CCC(COC(=O)C=C)C21 (stereo not given),-20.8%,
